The sequences below were run on FXR:RXRa (NR concentration 270 nM, RXRa partner concentration 90 nM) (assay: PBM binding z-score (relative to random genomic background probes); higher = stronger binding; sequences stand for … in GC…GCGATTGACAGCGTAGAATGAAGG).
Method in brief: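 Antibodies against each partner of ligand-free nuclear receptor dimers (one per run) detected binding on custom Agilent 4×180K protein-binding microarrays after 1 h incubation. The double-stranded probes had 34-nt variable regions carrying direct-repeat seeds, single-nucleotide variants, half-site ablations and random human genomic background sequences. Binding z-scores, from regression-normalized fluorescence, use the random background probes as reference.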
Work on CCTAGTTGGTCAGGAGGTCACACTCCGGATATGA yielded a PBM binding z-score of 3.59.
ACTATTAGATGACTTAGGGCAACCGATACGACGC showed a PBM binding z-score of 0.344.
CGAACTAGGTCATTGACAGGACAGTGAGTAGTAA gave a PBM binding z-score of 4.28.
For GGAACGAGGGCATTCGAGGTGATAGCATGGCGAT, the PBM binding z-score was 1.32.
GCGACTGGGGCATCAGCAGGTTACCAGAACTTAA gave a PBM binding z-score of -0.204.
With CCTAGCAGGCCAACCTGGGTCACTCAAGGCTTGA the PBM binding z-score was 1.14.
TGAATGAGGTCATAAGATCAGGGAACGTTGCAAA showed a PBM binding z-score of 7.31.
GATACATGGTCAAGGCCAGAGTACGCGTATTGAT showed a PBM binding z-score of -0.39.
Sequence CGTGCAAGGTCAGCAGGTCAGTGAAAGCGACGTG has a PBM binding z-score of 6.34.
TTACCAAGGTGAGCTGAGGTCATTGATCCAACTC showed a PBM binding z-score of 4.44.
CAAACCAGGTCACCGGAAGGTCAAAGTCCGCATG gave a PBM binding z-score of 7.26.
With ACAAGCAGGCCAAGTTTGGGTCACTCAAACAAAG the PBM binding z-score was 0.226.
For TCTTGTAGATCAATAGAGGTCAAGAAAGTGCGCT, the PBM binding z-score was 3.34.
In the case of ACTCGGAGGACAAAGGTTAGAGCTACGCCAGTGA, the PBM binding z-score is reported as 0.928.
For CAAACTAGGTCACCGGAAGGTCCAAGTCCGCATG, the PBM binding z-score was 4.24.
GCGACTGGGGCATGAGCAGGTTACCATAACTTAA was tested, and the PBM binding z-score was -0.261.
ATCTCTAGGTAAAGATAGTTCAGTGCATGCAAAT showed a PBM binding z-score of 0.301.
Sequence TAGCATAGGTCATTCAGGGGCCAGTATAGAAAGC has a PBM binding z-score of 6.82.
For ATCGAAAGGTGGTGAGGTGAGTATACAGAAAGGC, the PBM binding z-score was 0.483.
For CCTACTGGGCCATTCAGCGGTCATTGATCATATG, the PBM binding z-score was -0.0404.
CTCGAAAGGTCGGTTGAGGAGAGTATACGGATAA was tested, and the PBM binding z-score was 1.93.
In the case of TCAGACAGGTGAAGGTAACTCACGTACGCAGTCG, the PBM binding z-score is reported as 0.8.
TCTCGTAGATCAATAGAGGTTAAGAAAGTGCGCT gave a PBM binding z-score of 0.399.
Work on ACCGAAAGGTCGAGGTGAGTATAGAGAAAGGGAA yielded a PBM binding z-score of 4.42.
TTACCAAGGTGATAGGTCGTTGATGCACGCCTTG showed a PBM binding z-score of 0.534.
TCTATTAGTTGATTTGGGCAACCGAAACAGCGGA was tested, and the PBM binding z-score was 0.267.
Sequence CAAACTAGGTCATGAGGTCAAAGTCCGCTTCCCG has a PBM binding z-score of 6.96.
CGTCCAAGGCCAAGGTCAGTGAAAGAGACTCGAA was tested, and the PBM binding z-score was 1.58.
Work on ATCTCTAGGTAAAAGTTCAGCGAATCCCGAGGAT yielded a PBM binding z-score of 1.36.
Sequence ATACCAAGGTGATCGTGAGATCGTTGATACTAAC has a PBM binding z-score of 0.2.
CCTACTGGGCCACGAAAGGTCTTTGATTCAGTGA gave a PBM binding z-score of 0.186.
With GCTAGTAGTTGAAAGGGCAACCGAATGATTCTCG the PBM binding z-score was 0.181.
AGTAGCAGGCCAAGTTTGGGTCACTCAAACAAAG gave a PBM binding z-score of 0.202.
Sequence CCGACTGGGGCAAAGGTTACCAGACTCAGTACGA has a PBM binding z-score of 1.56.
Sequence ATCTCAAGGTAAAAGTTCAGTGAATCCCGAGGAT has a PBM binding z-score of 1.18.
Sequence CCTACTGGGCCACGAAAGGTTATTGATTCAGTGA has a PBM binding z-score of 0.471.
ACTTACGCGTCAACGAGGTTATAGCACGCGTATA was tested, and the PBM binding z-score was 0.0989.
With TCTTGTAGATCAAAGGTTAACAAAGCCGAAGCCT the PBM binding z-score was 1.99.
TCTTGTAGATCAACAGGAGGTTAGGAAAGATCGA was tested, and the PBM binding z-score was -0.355.
With TCTATTTGTTGAAGGGCAACCGACGAGTCCGTTT the PBM binding z-score was 0.938.
